{"source": "PubChem BioAssay", "data": [{"system": "Inhibin beta A chain (activin A)", "assay": "INHBA (activin A) binders on microarrays, primary screen, biochemical, small-molecule microarray, 635 nm fluorescence scan (AID 1107);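 note: mouse activin A protein probed at 4.33 µg/mL on printed slides; score merges bound-protein fluorescence near 667 nm with spot signal-to-noise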", "conditions": "small-molecule microarray binding, higher = more signal", "values": [{"smiles": "NC(=O)NCC#Cc1ccc2c(c1)[C@]1(C(=O)N2)[C@H](C(=O)O)[C@H]2C(=O)O[C@H](c3ccccc3)[C@H](c3ccccc3)N2[C@@H]1c1ccc(OCCO)cc1", "composite z-score": 0.882}, {"smiles": "[N-]=[N+]=Nc1ccccc1C[C@]1(C(=O)N2CCOCC2)N=C(c2ccc(OCCCO)cc2)O[C@H]1c1ccccc1", "composite z-score": 0.52}, {"smiles": "COc1ccc(C#Cc2ccc3c(c2)[C@]2(C(=O)N3)[C@H](c3ccc(O)cc3)N3[C@H](c4ccccc4)[C@H](c4ccccc4)OC(=O)[C@H]3[C@@H]2C(=O)O)cc1", "composite z-score": 0.326}, {"smiles": "O=C1O[C@@H](c2ccccc2)[C@@H](c2ccccc2)N2[C@@H](c3ccc(OCCO)cc3)[C@]3(C(=O)Nc4ccccc43)[C@@H](C(=O)O)[C@H]12", "composite z-score": 0.758}, {"smiles": "C=C(/C(=C/C[C@H](OC(C)=O)c1cccc(OCCO)c1)c1cnc2ccccc2c1)C(C)C", "composite z-score": 1.98}, {"smiles": "COc1ccc([Si](C)(C)[C@H]2[C@H](CCn3cc([C@H](O)c4ccccc4)nn3)O[C@@]3(C(=O)N(Cc4ccc(N5C(=O)c6cccc7cccc5c67)cc4)c4ccccc43)[C@@H]2C)cc1", "composite z-score": -1.13}, {"smiles": "CCC(CC)C(O)C1C=CC2C(=O)N(c3ccccc3)C(=O)C2N1Nc1ccc(C(C)C)cc1", "note": "(stereo unspecified)", "composite z-score": 0.916}, {"smiles": "COC1OC[C@]2(C)[C@H]3C4=C(CN2C(=O)OC(C)(C)C)[C@H](C)C(CO)C(CO)C4CC[C@@H]13", "note": "(stereo partly specified)", "composite z-score": 1.17}, {"smiles": "COC(=O)[C@@]1(Cc2ccccc2N=[N+]=[N-])N=C(c2ccc(OCCCO)cc2)O[C@H]1c1ccccc1N=[N+]=[N-]", "composite z-score": 1.31}, {"smiles": "CC1CC/C=C\\[C@H]2OC34C=CCN(C(C)C)C(=O)[C@H]3N(CCCCCCO)C(=O)[C@@H]4C2C(=O)O1", "note": "(stereo partly specified)", "composite z-score": 0.25}, {"smiles": "COC(=O)[C@@]1(Cc2ccc(OC)cc2)[C@H]2c3cc(C(=O)N4CCCC4)n(Cc4cccc5ccccc45)c3C[C@H]2CN1C(=O)c1ccccc1", "composite z-score": 0.849}, {"smiles": "COc1ccc([Si](C)(C)[C@H]2[C@H](CC(=O)N(CCO)Cc3ccccc3)O[C@@]3(C(=O)N(Cc4cccc(N5CCOC5=O)c4)c4ccccc43)[C@@H]2C)cc1", "composite z-score": 0.81}, {"smiles": "Cc1cc(C)c(C(O)C2C=CC3C(=O)N(c4ccccc4)C(=O)C3N2Nc2ccc(C(C)C)cc2)c(C)c1", "note": "(stereo unspecified)", "composite z-score": 0.202}, {"smiles": "C=C(/C(=C/C[C@@H](OC(C)=O)c1cccc(OCCO)c1)c1cc(C(=O)OC)ccc1OC)C(C)C", "composite z-score": 0.632}, {"smiles": "O=C1O[C@H](c2ccccc2)[C@H](c2ccccc2)N2[C@H]1[C@@H](C(=O)Nc1nc3ccccc3s1)[C@]1(C(=O)Nc3ccc(C#CC4(O)CCCCCC4)cc31)[C@H]2c1ccccc1OCCO", "composite z-score": -0.0311}, {"smiles": "CN1C(=O)C2C=CC(C(O)C#Cc3ccccc3)N(Nc3ccccc3)C2C1=O", "note": "(stereo unspecified)", "composite z-score": 0.926}, {"smiles": "C=CC[C@@]1(C(=O)N2CCOCC2)N=C(c2ccc(OCCCO)cc2)O[C@@H]1c1ccccc1CN=[N+]=[N-]", "composite z-score": 1.34}, {"smiles": "COc1cc(OC)c(C(O)C2C=CC3C(=O)N(C)C(=O)C3N2NC(=O)OC(C)(C)C)cc1Br", "note": "(stereo unspecified)", "composite z-score": 0.594}, {"smiles": "CC(C)(C)OC(=O)CC[C@]1(C(=O)NCc2ccccc2)N=C(c2ccc(OCCCO)cc2)O[C@H]1c1ccccc1CN=[N+]=[N-]", "composite z-score": 0.554}, {"smiles": "CCCCCCc1nc(C2CC2)cc2c1[Si](C(C)C)(C(C)C)O[C@H]2c1ccccc1", "composite z-score": 0.741}, {"smiles": "COc1ccc(NC(=O)O[C@H]2[C@H](OC(=O)Nc3ccccc3)[C@H](OC(=O)Nc3ccccc3)[C@@H](OC)O[C@@H]2CO)cc1", "composite z-score": 0.593}, {"smiles": "COc1ccc([Si](C)(C)[C@@H]2[C@@H](CCO)O[C@]3(C(=O)N(Cc4ccc(N5CCCCC5=O)cc4)c4ccccc43)[C@H]2C)cc1", "composite z-score": 0.669}, {"smiles": "COC(=O)c1cn(C[C@@H](Cc2ccccc2)NC(=O)N[C@H](CO)CCc2oc(C(C)=O)c(C(=O)OC)c2C(=O)OC)nn1", "composite z-score": -0.293}, {"smiles": "C=C(CCCC)/C(=C/C[C@@H](OC(=O)c1ccncc1)c1ccccc1OCCO)c1cnc2ccccc2c1", "composite z-score": 1.69}, {"smiles": "O=C1NC(=O)C2C1C=CC(C(O)c1ccco1)N2Nc1ccccn1", "note": "(stereo unspecified)", "composite z-score": 1.01}, {"smiles": "C=CCC(OC(C)=O)[C@@H]1[C@@H](N(Cc2cc3ccccc3o2)C(=O)c2ccc(C)cc2)c2cc(OCCCO)ccc2N1C(=O)Cc1ccc(OC)cc1", "note": "(stereo partly specified)", "composite z-score": 1.01}, {"smiles": "C=CCC(OC(C)=O)[C@@H]1[C@@H](N(Cc2ccc(-c3cccc(C(F)(F)F)c3)o2)C(=O)c2ccc(-c3ccccc3)cc2)c2cc(OCCCO)ccc2N1C(=O)c1ccc2ccccc2n1", "note": "(stereo partly specified)", "composite z-score": 1.28}, {"smiles": "CN1C(=O)C2C=CC(C(O)c3cccc(O)c3)N(Nc3ccccc3)C2C1=O", "note": "(stereo unspecified)", "composite z-score": 0.866}, {"smiles": "CN1C(=O)C2C=CC(C(O)COCc3ccccc3)N(N(c3ccccc3)c3ccccc3)C2C1=O", "note": "(stereo unspecified)", "composite z-score": -0.101}, {"smiles": "COCCCNC(=O)[C@]1(CCS(=O)(=O)c2ccccc2)N=C(c2ccc(OCCCO)cc2)O[C@@H]1c1ccccc1N=[N+]=[N-]", "composite z-score": 0.963}, {"smiles": "O=C1C2C=CC(C(O)c3ccccc3)N(Nc3ccccc3F)C2C(=O)N1c1ccccc1", "note": "(stereo unspecified)", "composite z-score": 0.626}, {"smiles": "CCOC(=O)c1ccc(NC(=O)O[C@H]2[C@H](OC(=O)Nc3ccc4c(c3)OCO4)[C@@H](OC(=O)Nc3ccc4c(c3)OCO4)[C@@H](OC)O[C@@H]2CO)cc1", "composite z-score": 0.51}, {"smiles": "COc1ccc([Si](C)(C)[C@@H]2[C@@H](CC(=O)N3Cc4ccccc4C[C@H]3CO)O[C@]3(C(=O)N(C)c4ccccc43)[C@H]2C)cc1", "composite z-score": 0.916}, {"smiles": "O=C(NCC(F)(F)F)[C@@H]1c2ccccc2C(=O)N(Cc2ccccc2C(F)(F)F)[C@H]1c1ccc(CO)cc1", "composite z-score": 0.547}, {"smiles": "OCC1CC(c2ccccc2)=NO1", "note": "(stereo unspecified)", "composite z-score": 0.685}, {"smiles": "C=CCNC(=O)[C@@H]1[C@H]2C(=O)O[C@H](c3ccccc3)[C@H](c3ccccc3)N2[C@H](c2ccc(O)cc2)[C@@]12C(=O)N(C(=O)OCCOC)c1ccc(C#CC3(O)CCCCCC3)cc12", "composite z-score": -1.46}]}]}
